# HIF-2a block: blocks HIF-2a reporter activity. inhibition, % at 18.8 µM. actives 0.72% (n = 360,000). 786-0 RCC cells HIF-2a reporter, luciferase luminescence, overnight. AID 624352;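 active = inhibition of the luminescence signal of 40% or more relative to plate controls, in a single-dose primary screen at 18.75 µM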
# CF NFkB block: blocks PAF-induced NF-kB reporter in cystic fibrosis cells; inhibition, % at 5 µM; KKLEB NF-kB-GFP reporter, GFP fluorescence overnight; AID 588850; actives 0.86% (n = 360,000);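 active = at least 50% inhibition at 5 µM, scaled per plate between neutral and stimulator controls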;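 note: PAF is a Pseudomonas aeruginosa culture filtrate used as stimulus; plate controls were PAF-stimulated DMSO wells for no effect and unstimulated DMSO wells for full effect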
# TROY signal inh: blocks TROY-dependent signaling in reporter cells; Q293 LMP1-TROYcd NF-kB luciferase reporter, 4 h; inhibition, % at 10 µM; actives 0.98% (n = 360,000); AID 1347056;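 active = compounds whose plate-normalised and pattern-corrected inhibition of the luciferase reporter signal at the single screening dose is 50% or more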
# Peg3 prom inh: inhibitors of Peg3 promoter | HeLa PEG-Prom luciferase reporter, luminescence, overnight | inhibition, % at 20 µM | actives 1.7% (n = 360,000) | AID 588405;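 active = inhibition of at least 50% at 20 µM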
# KKLEB tox: reduces viability of KKLEB cystic fibrosis airway cells; KKLEB CF airway cells viability, ATPlite luminescence, overnight; hits give low values; cells stimulated with P. aeruginosa culture filtrate; activity change (cytotoxicity), % at 5 µM; actives 0.36% (n = 360,000);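 active = corrected activity change at or below -50% at 5 µM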
# TWEAK-Fn14 inh: inhibitors of TWEAK-Fn14 interaction signaling; actives 2% (n = 360,000); inhibition, % at 10 µM; TWEAK-stimulated Fn14 reporter cells, luciferase luminescence, 8 h; in the data active = inhibition above about 50%
# The depositor's hits bear a star; · = no result given. Sampled rows, rich in hits. Any-hit rate of the full collection: about 4%.
SMILES,HIF-2a block,CF NFkB block,TROY signal inh,Peg3 prom inh,KKLEB tox,TWEAK-Fn14 inh
CC(OC(=O)c1ccc(O)cc1)C(=O)Nc1nc(-c2ccccc2)cs1 (centres undefined),-71,-17,42,-24,11,55*
Cc1ccc(C)c(NC(=O)CN(C)C(=O)C2=NNC(=O)CC2)c1,4,17,-19,-4,8,12
CCOC(=O)c1ccc(S(=O)(=O)N2CCN(C/C=C/c3ccccc3)CC2)cc1,20,-32,17,9,18,-9
COc1cc(C(C)=O)ccc1OCC(=O)Nc1ccc2nc(C)sc2c1,-11,-22,-18,-4,4,-17
Cc1ccc2oc(C(=O)N3CCN(c4cccc(C)n4)CC3)c(C)c2c1,-121,-5,-33,-29,0,69*
Cc1cccc(C)c1NC(=O)CSc1nnc(-c2ccco2)n1N,0,4,20,-1,1,-7
CNS(=O)(=O)c1cccc(C(=O)OCc2cc(=O)oc3c(C)c(O)ccc23)c1,15,35,51*,10,5,34
Cc1ccc(S(=O)(=O)N2CCC(C(=O)N/N=C/c3cccnc3)CC2)cc1,18,12,3,52*,-16,-6
Cc1cc(NC(=O)CSc2nc3c([nH]c4ccccc43)c(=O)n2-c2cccc(C(F)(F)F)c2)no1,21,31,·,24,-21,-14
CCCCCCCCCCS(=O)(=O)N/N=C/c1ccc([N+](=O)[O-])cc1,0,-6,51*,6,5,4
COc1ccc2nc(NC(=O)CSc3nc(SC)ns3)sc2c1,-145,7,24,-153,19,53*
CCCCCCCCN1C(=O)[C@H](CC(=O)NCCCCc2ccccc2)C[C@@]2(C(=O)OCC)CCCC=C12,-40,·,13,·,·,20
O=C(CCCN1C(=O)/C(=C/c2ccccc2Cl)SC1=S)Nc1ccccn1,79*,12,60*,16,-7,82*
CCSc1nc(-c2ccccc2)c2cc(Cl)ccc2n1,16,18,9,14,5,-10
Cc1nnc(NC(=O)c2cc3ccccc3o2)s1,-146,-1,-18,-134,-26,12
COc1ccc(CNC(=O)c2ccc(-n3ccnc3)c3ccoc23)cc1OC,14,-13,8,20,7,4
CCOC(=O)[C@H]1[C@H]2COc3ccc(OC)cc3[C@@H]2N2C(=O)CN(CC3CCCO3)C(=O)[C@@]12C (some centres undefined),13,-15,-14,-14,21,-15
COCCn1c(C)cc(C(=O)COC(=O)c2ccc(Cl)c(S(N)(=O)=O)c2)c1C,-147,14,10,-126,-23,72*
COc1ccc(-c2csc(NC(=O)CSc3nc(C)cs3)n2)cc1,-147,0,2,-86,2,-34
COc1cc(NC(=O)c2ccccc2)c(OC)cc1NC(C)=O,7,0,1,-6,5,-4
COc1ccc(NC(=O)c2ccc(S(=O)(=O)N(C)c3ccccc3)cc2)cc1S(=O)(=O)N1CCOCC1,14,-5,28,27,2,10
COc1ccc(CC(=O)Nc2cccc(S(=O)(=O)N3CCCCCC3)c2)cc1OC,21,-2,35,19,-10,53*
CC(=O)NC12CC3CC(C1)CC(C(=O)OCC(=O)NC(=O)c1cccn1C)(C3)C2,-43,-1,-28,-20,1,-12
CCOC(=S)SCC(=O)Nc1nc(-c2ccc(Br)cc2)cs1,-260,66*,8,-5,-40,-44
O=c1c(O)cccc2cc(O)c(O)c(O)c12,25,-10,13,19,1,78*
CN1CCN(C(=O)c2ccccc2N(Cc2ccccc2)S(=O)(=O)c2ccccc2)CC1,25,6,11,20,-2,-4
COc1ccc2cc(S(=O)(=O)NC3CC(C)(C)NC(C)(C)C3)ccc2c1,8,17,4,-2,-1,8
